In PubChem BioAssay AID501 (PCMD, 2006):
The whole screen tested about 62,000 compounds, of which about 35 (0.06%) were called active. Rule as the data show it: active = inhibition above about 32% (passing the limit was not always enough); inconclusive = no clear call, values can overlap the other calls. For the sample, actives were picked, then their nearest neighbours and some compounds at random.

biological target: Cathepsin S (Homo sapiens) (UniProt P25774); test: blockers of CTSS protease activity – biochemical, compound mixtures (AID 501); conditions: recombinant cathepsin S, AMC dipeptide fluorescence, pooled mixtures; active compounds read high;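 tested at 5 µM per compound within 10-compound mixtures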;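 also: 0% = enzyme without compound and 100% = blank without enzyme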
Sequence (P25774 115-331 limits assumed): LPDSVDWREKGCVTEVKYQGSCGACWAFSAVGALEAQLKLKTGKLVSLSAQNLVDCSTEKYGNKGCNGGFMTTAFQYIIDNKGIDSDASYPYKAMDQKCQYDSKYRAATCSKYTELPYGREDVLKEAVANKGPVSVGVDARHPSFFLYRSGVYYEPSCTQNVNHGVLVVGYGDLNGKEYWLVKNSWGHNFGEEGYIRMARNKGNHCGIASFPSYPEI

inhibition, inactive:
CCOC(=O)C(C)Oc1cccc2c(=O)n(CC(=O)N3CCc4ccccc43)ccc12 (centres undefined) -6.21%
CC1(C)Cc2ccccc2-c2nnc(-c3cccc(O)c3)n21 -3.6%
CCOC(=O)c1c(C)[nH]c(C)c1C(=O)CSc1nc(N)cc(N)n1 5.32%
COc1ccc(Br)cc1S(=O)(=O)N1CCN=C1C -2.2%
O=c1/c(=C/c2ccc(CNS(=O)(=O)c3ccccc3)o2)sc2n1CCN=2 -0.38%
CCc1c(C)nc(N)n2c(SCC(=O)N3CCN(c4ccccc4)CC3)nnc12 -12.8%
Cc1nnc(C)n1/N=C/c1ccc(C(C)C)cc1 5.16%
Cn1c(=NC(=O)CSCC(=O)N2CCOCC2)sc2ccccc21 14.7%
COc1ccc(C)cc1NC(=O)c1[nH]c(C)c(C(C)=O)c1C -3.92%
COc1ccccc1N1CCN(c2nc3ccccc3n3nnnc23)CC1 8.24%
Cc1ccc(-c2nc(CS(=O)CC(=O)N3CCN(c4ncccn4)CC3)c(C)o2)cc1 (centres undefined) 7.31%
COc1ccc(N(CC(=O)NC2CCCCCCC2)S(=O)(=O)c2c(C)nn(C)c2C)cc1 -2.48%
Cc1ccc(S(=O)(=O)NCc2cn3ccsc3n2)c(C)c1 -2.17%
O=C(O)c1ccc(-n2cccc2)cc1O 5.17%
CCOC(=O)CSc1nccc(N(C)C)c1C#N 14.4%
NC(=O)Cn1c(=O)oc2ccccc21 0.705%
CC1CC(c2ccccc2)n2nc(NC(=O)c3cccs3)nc2N1 (centres undefined) 7.8%
O=S(=O)(NCCNS(=O)(=O)c1ccccc1)c1ccccc1 -7.43%
O=C(COc1ncnc2ccccc12)NC(=O)NCc1ccccc1 -8.35%
COc1ccccc1C(=O)N1CCN=C1SCc1cccnc1 3.41%
CC(C)n1c(C(O)c2ccccc2)nc2ccccc21 (centres undefined) -7.12%
COc1ccc(CCn2c(NCCCN3CCOCC3)nc3c2c(=O)[nH]c(=O)n3C)cc1 5.43%
CSCC[C@H](NC(=O)NCCc1ccc(F)cc1)C(=O)O -4.51%
Cc1cccc(N2CCN(C(=O)c3cc4c(=O)[nH]c5ccccc5c4n3C)CC2)c1C 16.8%
CC(C)OCCCNC(=O)CNC(=O)c1cccs1 15.3%
O=C(CN(c1ccc2c(c1)OCCO2)S(=O)(=O)c1ccccc1)Nc1ccc2c(c1)OCO2 8.94%
CC(=O)c1cnc(Nc2nc(C)c3cc(C)ccc3n2)nc1C -5.6%
CCn1cc(C(=O)NCc2ccc(OC)cc2OC)c(=O)c2ccc(C)nc21 0.185%
Cn1c(=O)[nH]c(=O)c2c1nc(CN(Cc1ccccc1)Cc1ccccc1)n2CCN1CCOCC1 2.01%
Cc1nnc(N(Cc2ccco2)C(=O)c2ccno2)s1 -4.35%
Cn1c(=O)c(C(=O)Nc2ncccn2)c(O)c2ccccc21 -4.57%
CCOc1ccc(NC(=O)CSc2nc3c(c(=O)n2-c2ccccc2OC)SCC3)cc1 -11.1%
CCn1ncc(Br)c1C(=O)Nc1cc(C)ccc1F 6.74%
CCCc1nc(-c2ccccc2O)n(-c2ccccc2)n1 -4.97%
Cc1ccccc1NC(=O)CNc1ccccc1N1CCCCC1 -4.53%
COc1ccc(-n2ncc3c(N4CCc5ccccc54)ncnc32)cc1 -6.55%
CCOc1cc(C(=O)Nc2ncccn2)cc(OCC)c1OCC 31.7%
CCn1c(SCC(=O)Nc2cc(C)ccc2C)nnc1-c1cnccn1 -6.74%
COCCn1c(CN(Cc2ccccc2)Cc2ccccc2)nc2c1c(=O)n(C)c(=O)n2C 9.43%
CC(C)Nc1nc(N(c2ccccc2)c2ccccc2)nc(-n2ccnc2)n1 -8.9%
CCN(CC)C(=O)CSc1nnc(-c2ccc(S(=O)(=O)NCc3ccccc3Cl)cc2)o1 6.42%
COC(=O)[C@H](CCSC)NC(=O)Nc1ccc(OC)cc1 -1.09%
CC12COC3(C(=O)Nc4ccc(Cl)cn4)CC1CCC32C (centres undefined) -6.89%
CCn1c(=O)cc(OCC(=O)NCCCN2CCN(c3cccc(Cl)c3)CC2)c2ccccc21 4.46%
CSCCC(NS(=O)(=O)/C=C/c1ccccc1)C(=O)N1CCC(C)CC1 (centres undefined) -1.31%
O=C(C1CCN(c2nnc(-n3cccc3)s2)CC1)N1CCc2ccccc2C1 4.27%
O=C(O)C1C2C=CC(C2)C1C(=O)N1CCN(CCO)CC1 (centres undefined) 3.18%
Cc1ccc(S(=O)(=O)N2CCCC2C(=O)NCc2ccco2)cc1 (centres undefined) 12.5%
Cc1ccc(-c2nnc(SC(C)C#N)n2N)cc1 (centres undefined) -1.33%
Cc1nc(N2CCCC2C(=O)O)c2oc3ccccc3c2n1 (centres undefined) 8.31%
COc1cc(Cl)cc(C2NC(=O)NC(C)=C2C(=O)NCc2ccccc2)c1O (centres undefined) 7.15%
CCc1nnc(NC(=O)CSc2nnc(-c3ccncc3)n2Cc2ccccc2)s1 15.4%
Cc1cccc(N2CCN(C(c3ccccc3)c3nnnn3CC3CCCO3)CC2)c1C (centres undefined) 6.28%
CC(NC(=O)c1ccco1)C(=O)Nc1nc(-c2ccccn2)cs1 (centres undefined) 12%
